Measurements published in ChEMBL document CHEMBL1961873, “Compounds: GSK PKIS; Assays: Nanosyn kinase panel” (2012).

Key:
[1] = molecular target: Platelet-derived growth factor receptor beta (Homo sapiens) (UniProt P09619); conditions: at 1 µM;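 note: each value is a mean percent inhibition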
[2] = molecular target: Tyrosine-protein kinase FRK (Homo sapiens) (UniProt P42685); conditions: at 0.1 µM
[3] = molecular target: Tyrosine-protein kinase FRK (Homo sapiens) (UniProt P42685); conditions: at 1 µM
[4] = molecular target: Protein-tyrosine kinase 2-beta (Homo sapiens) (UniProt Q14289); conditions: at 0.1 µM
[5] = molecular target: Protein-tyrosine kinase 2-beta (Homo sapiens) (UniProt Q14289); conditions: at 1 µM
[6] = molecular target: Proto-oncogene tyrosine-protein kinase receptor Ret (Homo sapiens) (UniProt P07949); conditions: at 0.1 µM
[7] = molecular target: Proto-oncogene tyrosine-protein kinase receptor Ret (Homo sapiens) (UniProt P07949); conditions: at 1 µM
[8] = test system: Proto-oncogene tyrosine-protein kinase receptor Ret (Homo sapiens), P07949 [V804L]; conditions: at 0.1 µM
[9] = test system: Proto-oncogene tyrosine-protein kinase receptor Ret (Homo sapiens), P07949 [V804L]; conditions: at 1 µM
[10] = test system: Proto-oncogene tyrosine-protein kinase receptor Ret (Homo sapiens), P07949 [Y791F]; conditions: at 0.1 µM
[11] = test system: Proto-oncogene tyrosine-protein kinase receptor Ret (Homo sapiens), P07949 [Y791F]; conditions: at 1 µM
[12] = molecular target: Macrophage-stimulating protein receptor (Homo sapiens) (UniProt Q04912); conditions: at 0.1 µM
[13] = molecular target: Macrophage-stimulating protein receptor (Homo sapiens) (UniProt Q04912); conditions: at 1 µM
[14] = molecular target: Proto-oncogene tyrosine-protein kinase ROS (Homo sapiens) (UniProt P08922); conditions: at 0.1 µM
[15] = molecular target: Proto-oncogene tyrosine-protein kinase ROS (Homo sapiens) (UniProt P08922); conditions: at 1 µM
[16] = molecular target: Proto-oncogene tyrosine-protein kinase Src (Homo sapiens) (UniProt P12931); conditions: at 0.1 µM
[17] = molecular target: Proto-oncogene tyrosine-protein kinase Src (Homo sapiens) (UniProt P12931); conditions: at 1 µM
[18] = molecular target: Tyrosine-protein kinase Srms (Homo sapiens) (UniProt Q9H3Y6); conditions: at 0.1 µM
[19] = molecular target: Tyrosine-protein kinase Srms (Homo sapiens) (UniProt Q9H3Y6); conditions: at 1 µM
[20] = molecular target: Tyrosine-protein kinase SYK (Homo sapiens) (UniProt P43405); conditions: at 0.1 µM;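 note: reported percentages are mean inhibition values for SYK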

Chain of Platelet-derived growth factor receptor beta (Homo sapiens) (P09619 whole entry): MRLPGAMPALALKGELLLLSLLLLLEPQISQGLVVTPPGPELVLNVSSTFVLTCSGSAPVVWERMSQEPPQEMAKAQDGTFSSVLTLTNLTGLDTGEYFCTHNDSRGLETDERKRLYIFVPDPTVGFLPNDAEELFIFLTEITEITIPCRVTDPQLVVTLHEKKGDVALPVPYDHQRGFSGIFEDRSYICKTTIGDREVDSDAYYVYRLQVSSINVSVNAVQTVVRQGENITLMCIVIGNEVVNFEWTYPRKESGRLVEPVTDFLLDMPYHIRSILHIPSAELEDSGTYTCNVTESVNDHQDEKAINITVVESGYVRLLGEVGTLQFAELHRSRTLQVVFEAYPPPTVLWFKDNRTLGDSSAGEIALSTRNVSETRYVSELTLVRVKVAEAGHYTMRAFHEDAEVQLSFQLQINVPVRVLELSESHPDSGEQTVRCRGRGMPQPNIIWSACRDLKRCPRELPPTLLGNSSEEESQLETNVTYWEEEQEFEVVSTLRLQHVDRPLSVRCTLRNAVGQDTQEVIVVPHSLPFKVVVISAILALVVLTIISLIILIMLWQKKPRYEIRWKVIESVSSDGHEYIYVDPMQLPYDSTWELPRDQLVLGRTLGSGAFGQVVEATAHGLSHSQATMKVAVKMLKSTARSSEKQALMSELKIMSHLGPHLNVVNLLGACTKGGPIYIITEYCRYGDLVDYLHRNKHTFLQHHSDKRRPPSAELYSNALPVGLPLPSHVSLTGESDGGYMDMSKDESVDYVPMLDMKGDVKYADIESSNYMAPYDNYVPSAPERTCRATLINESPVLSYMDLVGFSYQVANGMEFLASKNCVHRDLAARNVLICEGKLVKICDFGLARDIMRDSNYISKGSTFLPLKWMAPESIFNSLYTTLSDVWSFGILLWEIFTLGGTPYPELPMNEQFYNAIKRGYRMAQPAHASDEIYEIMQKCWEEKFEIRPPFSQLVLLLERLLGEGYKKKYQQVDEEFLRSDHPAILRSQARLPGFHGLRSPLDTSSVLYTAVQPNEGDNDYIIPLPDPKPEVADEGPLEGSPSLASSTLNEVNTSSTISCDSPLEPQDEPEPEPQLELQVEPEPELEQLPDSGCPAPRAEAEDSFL
Chain of Macrophage-stimulating protein receptor (Homo sapiens) (Q04912 25-304 limits assumed): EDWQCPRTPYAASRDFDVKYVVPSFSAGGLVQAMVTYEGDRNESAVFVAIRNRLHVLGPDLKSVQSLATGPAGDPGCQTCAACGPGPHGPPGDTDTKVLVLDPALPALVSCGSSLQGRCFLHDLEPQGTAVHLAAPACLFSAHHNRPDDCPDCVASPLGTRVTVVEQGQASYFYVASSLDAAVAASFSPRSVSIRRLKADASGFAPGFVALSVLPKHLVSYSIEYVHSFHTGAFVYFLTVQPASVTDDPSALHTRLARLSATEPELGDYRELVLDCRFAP
Chain of Macrophage-stimulating protein receptor (Homo sapiens) (Q04912 310-1400 limits assumed): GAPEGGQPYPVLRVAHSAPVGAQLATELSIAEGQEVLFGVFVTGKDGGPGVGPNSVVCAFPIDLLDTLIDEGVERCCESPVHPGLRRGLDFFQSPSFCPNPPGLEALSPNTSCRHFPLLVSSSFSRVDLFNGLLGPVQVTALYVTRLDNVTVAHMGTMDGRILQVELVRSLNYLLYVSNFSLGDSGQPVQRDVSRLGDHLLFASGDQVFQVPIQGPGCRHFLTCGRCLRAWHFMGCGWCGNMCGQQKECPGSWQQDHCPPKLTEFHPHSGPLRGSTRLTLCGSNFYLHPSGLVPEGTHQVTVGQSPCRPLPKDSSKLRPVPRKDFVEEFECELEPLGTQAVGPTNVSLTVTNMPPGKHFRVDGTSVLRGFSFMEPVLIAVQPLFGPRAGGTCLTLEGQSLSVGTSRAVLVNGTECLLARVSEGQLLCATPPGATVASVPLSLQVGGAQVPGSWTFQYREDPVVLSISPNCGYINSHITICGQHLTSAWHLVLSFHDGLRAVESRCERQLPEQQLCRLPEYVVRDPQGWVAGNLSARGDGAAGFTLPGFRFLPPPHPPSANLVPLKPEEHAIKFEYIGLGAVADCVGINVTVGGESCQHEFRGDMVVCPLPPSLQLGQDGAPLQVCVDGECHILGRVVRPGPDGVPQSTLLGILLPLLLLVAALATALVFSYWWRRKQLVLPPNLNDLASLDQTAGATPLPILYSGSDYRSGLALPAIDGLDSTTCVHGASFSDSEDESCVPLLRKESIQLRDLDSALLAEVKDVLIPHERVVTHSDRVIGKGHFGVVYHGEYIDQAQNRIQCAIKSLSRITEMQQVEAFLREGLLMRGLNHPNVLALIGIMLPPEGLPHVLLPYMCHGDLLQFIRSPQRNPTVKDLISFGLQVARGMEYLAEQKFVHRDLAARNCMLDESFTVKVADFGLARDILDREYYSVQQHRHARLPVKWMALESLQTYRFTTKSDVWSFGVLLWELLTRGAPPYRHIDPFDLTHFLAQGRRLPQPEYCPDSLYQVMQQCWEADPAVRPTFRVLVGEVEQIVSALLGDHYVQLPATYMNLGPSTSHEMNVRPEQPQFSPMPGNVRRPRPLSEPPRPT
Chain of Protein-tyrosine kinase 2-beta (Homo sapiens) (Q14289 whole entry, looked up): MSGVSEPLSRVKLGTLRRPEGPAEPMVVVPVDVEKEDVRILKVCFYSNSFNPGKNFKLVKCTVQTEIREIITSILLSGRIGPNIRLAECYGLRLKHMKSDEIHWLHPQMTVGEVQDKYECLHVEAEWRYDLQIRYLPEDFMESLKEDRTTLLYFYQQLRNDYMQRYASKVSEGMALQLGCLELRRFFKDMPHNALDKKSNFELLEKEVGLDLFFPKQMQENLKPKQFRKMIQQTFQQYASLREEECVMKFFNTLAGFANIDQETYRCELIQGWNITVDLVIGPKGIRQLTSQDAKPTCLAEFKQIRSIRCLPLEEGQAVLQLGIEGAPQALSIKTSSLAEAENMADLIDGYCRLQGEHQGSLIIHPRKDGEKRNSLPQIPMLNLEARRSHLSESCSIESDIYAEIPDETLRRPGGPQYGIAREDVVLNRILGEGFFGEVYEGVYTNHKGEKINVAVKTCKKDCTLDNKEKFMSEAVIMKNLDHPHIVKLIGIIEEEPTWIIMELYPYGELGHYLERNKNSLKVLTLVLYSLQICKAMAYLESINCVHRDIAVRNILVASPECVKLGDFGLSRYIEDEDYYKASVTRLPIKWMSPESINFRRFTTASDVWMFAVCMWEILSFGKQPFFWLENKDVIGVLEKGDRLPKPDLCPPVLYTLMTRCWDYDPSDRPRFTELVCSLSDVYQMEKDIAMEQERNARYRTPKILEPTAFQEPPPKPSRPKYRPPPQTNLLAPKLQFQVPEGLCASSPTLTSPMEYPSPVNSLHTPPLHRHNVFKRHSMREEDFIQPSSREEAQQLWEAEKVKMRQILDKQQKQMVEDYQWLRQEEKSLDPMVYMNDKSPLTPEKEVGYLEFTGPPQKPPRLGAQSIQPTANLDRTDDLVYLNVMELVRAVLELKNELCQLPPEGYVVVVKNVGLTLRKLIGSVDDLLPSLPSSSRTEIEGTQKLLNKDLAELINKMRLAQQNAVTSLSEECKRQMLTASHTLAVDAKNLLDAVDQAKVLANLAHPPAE
Chain of Proto-oncogene tyrosine-protein kinase Src (Homo sapiens) (P12931 2-536 limits assumed): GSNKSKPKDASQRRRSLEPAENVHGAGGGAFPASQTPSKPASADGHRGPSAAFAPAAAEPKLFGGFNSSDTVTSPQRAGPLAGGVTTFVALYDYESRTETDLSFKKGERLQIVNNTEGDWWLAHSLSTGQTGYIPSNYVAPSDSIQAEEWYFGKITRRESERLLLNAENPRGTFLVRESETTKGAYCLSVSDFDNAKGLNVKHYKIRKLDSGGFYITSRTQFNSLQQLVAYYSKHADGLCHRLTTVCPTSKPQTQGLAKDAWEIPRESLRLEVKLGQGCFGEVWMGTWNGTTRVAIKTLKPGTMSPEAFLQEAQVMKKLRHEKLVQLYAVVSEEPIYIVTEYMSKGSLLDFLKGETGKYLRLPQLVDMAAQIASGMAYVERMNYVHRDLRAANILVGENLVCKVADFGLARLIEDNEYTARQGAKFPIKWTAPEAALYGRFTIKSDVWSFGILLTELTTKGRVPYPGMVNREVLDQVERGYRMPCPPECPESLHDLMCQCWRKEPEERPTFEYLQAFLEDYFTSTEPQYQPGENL
Chain of Tyrosine-protein kinase FRK (Homo sapiens) (P42685 whole entry): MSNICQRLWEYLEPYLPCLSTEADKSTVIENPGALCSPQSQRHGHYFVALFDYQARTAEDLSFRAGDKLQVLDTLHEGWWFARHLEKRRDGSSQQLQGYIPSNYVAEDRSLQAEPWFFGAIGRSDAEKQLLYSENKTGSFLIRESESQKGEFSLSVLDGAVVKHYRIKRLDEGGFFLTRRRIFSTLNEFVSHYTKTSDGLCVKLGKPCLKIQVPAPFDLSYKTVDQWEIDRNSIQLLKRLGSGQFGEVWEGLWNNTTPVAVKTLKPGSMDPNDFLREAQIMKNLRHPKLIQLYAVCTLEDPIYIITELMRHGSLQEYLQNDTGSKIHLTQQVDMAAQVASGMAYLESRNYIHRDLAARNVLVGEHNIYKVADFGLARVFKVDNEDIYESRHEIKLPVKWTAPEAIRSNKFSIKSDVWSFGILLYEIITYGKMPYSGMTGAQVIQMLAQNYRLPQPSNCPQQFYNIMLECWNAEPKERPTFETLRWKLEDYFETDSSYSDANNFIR
Chain of Tyrosine-protein kinase Srms (Homo sapiens) (Q9H3Y6 whole entry): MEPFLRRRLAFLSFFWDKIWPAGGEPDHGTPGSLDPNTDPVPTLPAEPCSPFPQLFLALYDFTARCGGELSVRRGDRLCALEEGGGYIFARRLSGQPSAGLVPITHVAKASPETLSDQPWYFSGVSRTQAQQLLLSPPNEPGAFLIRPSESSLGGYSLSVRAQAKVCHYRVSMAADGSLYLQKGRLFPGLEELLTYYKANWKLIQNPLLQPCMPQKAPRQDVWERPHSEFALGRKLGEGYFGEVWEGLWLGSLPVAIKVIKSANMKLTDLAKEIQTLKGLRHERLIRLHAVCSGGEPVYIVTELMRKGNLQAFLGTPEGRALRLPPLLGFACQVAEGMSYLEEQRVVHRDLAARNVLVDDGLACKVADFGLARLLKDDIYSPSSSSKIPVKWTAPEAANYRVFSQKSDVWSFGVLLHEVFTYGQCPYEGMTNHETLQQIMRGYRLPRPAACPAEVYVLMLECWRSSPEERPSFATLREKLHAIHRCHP

SMILES	inhibition [1] [%]	inhibition [2] [%]	inhibition [3] [%]	inhibition [4] [%]	inhibition [5] [%]	inhibition [6] [%]	inhibition [7] [%]	inhibition [8] [%]	inhibition [9] [%]	inhibition [10] [%]	inhibition [11] [%]	inhibition [12] [%]	inhibition [13] [%]	inhibition [14] [%]	inhibition [15] [%]	inhibition [16] [%]	inhibition [17] [%]	inhibition [18] [%]	inhibition [19] [%]	inhibition [20] [%]
Cc1nnc(-c2ccc(C)c(-c3ccc(C(=O)Nc4cccc(C#N)c4)cc3)c2)o1	10.9	2.05	2.02	4.97	6.48	7.9	12.9	4.42	8.03	4.58	15.7	1.95	3.79	1.81	1.44	3.95	6.82	-0.52	0.42	3.5
CC1=C(C(=O)Nc2ccc3[nH]ncc3c2)C(c2ccc3ccccc3c2)CC(=O)N1 (stereo unspecified)	13.7	2.73	17.3	3.97	7.64	20.4	65.8	12.4	53.2	20.1	60.5	34	67.5	7.1	14.5	13	64.9	1.12	1.41	2.43
CCn1c(-c2nonc2N)nc2cncc(C(=O)N3CCNCC3)c21	4.8	3.81	4.59	4.67	9.07	4.73	6.87	3.5	6.04	5.85	5.78	3.02	4.33	7.86	7.97	14.1	16.4	-3.72	-2.89	-1.71
Cc1cccc(-c2n[nH]cc2-c2ccc3ncccc3n2)n1	26.5	1.55	-0.81	-4.16	0.67	1.65	15.1	-1.82	2.72	3.64	18.7	3.7	1.79	1.26	4.08	2.63	3.67	0.03	3.34	1.27
COC(=O)Nc1nc2cc(Oc3ccc(NC(=O)Nc4cccc(C(=O)O)c4)cc3)ccc2[nH]1	16.2	0.4	0.91	-5.8	6.37	7.47	14.1	2.8	15	1.53	26.3	0.89	5.64	-2.86	3.11	1.83	7.71	0.44	0.74	5.41
CCc1cccc(NC(=O)Nc2ccc(Oc3ccc4nc(NC(=O)OC)[nH]c4c3)cc2)c1	56.3	-0.04	2.98	0.73	8.1	72.8	79.9	35.6	63.1	53.5	74.6	5.94	5.62	-0.48	0.49	0.79	5.84	0.61	1.28	2.75
CCn1c(-c2nonc2N)nc2cncc(C(=O)N3CC[C@H](N)C3)c21	10.7	3.16	2.04	10.8	7.69	5.56	4.11	3.46	4.03	4.17	13.9	2.92	6.19	7.46	6.07	-1.35	7.23	0.37	-0.65	-5.72
Cn1cc(C=C2C(=O)Nc3cccnc32)c2ccccc21	42	0.71	3.75	5.59	25.2							3.7	0.13	4.42	10.1	12.8	42.2	-1.82	0.18	3.56
CC(C)=Cc1cccc2c1/C(=N/Nc1ccc(S(N)(=O)=O)cc1)C(=O)N2	62.6	1.44	5.49	3.24	27.5	14.8	60.7	16.4	67.4	6.44	50.3	2.03	4.1	-0.28	20	10.8	46.4	3.21	4.02	2.78
CS(=O)(=O)CCNCc1nc(-c2ccc3ncnc(Nc4ccc(F)c(Cl)c4)c3c2)cs1	9.07	-0.58	2.43	-0.72	1.64	4.76	13.1	5.1	11	7.75	31	1.17	-0.2	-1.86	1.3	8.61	9.31	-0.09	1.81	2.81
COc1ccccc1Nc1ncc(-c2ccccc2)o1	47.7	3.68	5.01	0.49	11.1	5.4	6.88	3.68	5.75	9.37		6.08	1.59	5.04	11.2	8.59	11.2	-1.24	2.11	-1.37
COc1cc2ncn(-c3cc(OCc4ccccc4Cl)c(C(N)=O)s3)c2cc1OC	86.5	2.63	2.45	-1.12	6.28	17.7	60.8	4.73	26.9	20.7	60.2	0.23	13.3	9.59	29.2	20.5	20.9	2.74	7.95	-2.2
O=C1Nc2ccc(C(=O)c3ccco3)cc2C1=Cc1cc(Cl)c(O)c(Cl)c1	18.5	1.7	7.16	15	34.6	19.6	58.1	38.4	74.7	16	54.8	14.5	18.8	6.01	11.2	3.8	15.5	21.3	59.7	-6.13
O=C1NC(=O)C(c2ccccc2Cl)=C1Nc1cccc(O)c1	3.43	0.88	0.39	5.7	8.51	1.55	7.91	3.61	2.98	2.99	6.27	1.7	4.87	3.13	6.28	3.41	7.83	-0.89	-2.12	0.85
COc1ccc(-c2nn3ncccc3c2-c2ccnc(Nc3ccc(Cl)c(C(F)(F)F)c3)n2)cc1	5.76	1.65	0.79	5.54	10.5	2.17	-0.91	2.33	6.71	2.51	13.3	-1.78	2.44	2.34	2.35	1.05	9.68	0.23	1.79	-1.43
CC1=C(C(=O)Nc2ccc3[nH]ncc3c2)C(c2ccc(F)cc2)NC(=O)N1 (stereo unspecified)	6.86	1.9	1.47	10.1	8.37	6.58	35	6.27	35.5	8.37	42.4	4.69	21.4	7.19	29.2	-8.18	4.28	0.2	2.69	0.2
Fc1cccc(COc2ccc(Nc3ncnc4cc(-c5ccc[nH]5)sc34)cc2Cl)c1	8.52	2.14	2.25	7.86	11.5	9	11.5	3.25	8.38	7.54	15.8	4.56	4.33	9.9	12.1	3.22	6.79	-0.83	1.08	1.5
Cc1nn(C)c2cc(N(C)c3ccnc(Nc4cccc(S(N)(=O)=O)c4)n3)ccc12	61.6	3.71	11.6	9.35	17.8	11.9	39	5.4	34.2	12.6	46.8	5.47	22.4	63.2	80.2	11.1	49.5	0.83	9.11	-6.41
COc1ccc(-c2coc3ncnc(N)c23)cc1	12.1	1.9	2.14			4.27	11.7	4.56	5.32	10.4	11	8.95	5.93	6.03	7.88	5.47	8.84	-2.61	-2.53	-0.77
COc1cc2ncn(-c3cc(O[C@H](C)c4ccccc4Cl)c(C(N)=O)s3)c2cc1OC	95.3	2.17	2.07	10.3	32.2	18.2	51.8	19.5	54.8	20.7	63.8	14.8	17.8	10.7	36.5	7.81	40.7	2.69	6.05	1.76
O=C1NC(=O)C(c2ccc(Cl)cc2)=C1Nc1ccc(Cl)c(C(=O)O)c1	6.67	-0.84	0.85	-2.28	3.24	3.14	2.98	0.34	-0.69	0.25	-1.73	-4.02	2.12	1.45	3.13	0.48	-1.52	0.85	2.75	-1
COc1ccc2cc(-c3c(-c4ccncc4)nc(-c4ccc([S+](C)[O-])cc4)n3C)ccc2c1 (stereo unspecified)	4.23	2.23	1.18	3.6	4.13	4.55	8.7	3.54	-0.15	5.77	-4.94	4.56	4.27	4.08	5.77	4.77	8.58	-0.98	-1.29	-1.34
NS(=O)(=O)c1ccc(N/N=C2\C(=O)Nc3ccc(C(=O)NCCc4c[nH]cn4)cc32)cc1	82.7	0.73	3.44	12.8	24.2	15.3	57.8	42.6	83.5	22.8	63.7	0.68	6	10.9	18.1	-1.33	33	-0.78	1.4	-4.27
CS(=O)(=O)CCN(CC#N)Cc1ccc(-c2ccc3ncnc(Nc4ccc(OCc5cccc(F)c5)c(Cl)c4)c3c2)o1	6.45	1.47	2.48	3.85	9.33	0.24	2.76	1.02	3.35	2.36	3.1	0.07	0.14	6.53	4.3	3.38	4.01	1.13	-1.83	1.85
COc1cc(C)c(NC(=O)CN(C)C)cc1Nc1nc(Nc2cccc(F)c2C(N)=O)c2cc[nH]c2n1	15	0.21	1	93.1	98	1.91	5.56	4.41	20.7	5.09	2.8	3.91	3.91	79.7	86	11.1	6.65	1.04	1.18	0.17
COC(=O)Nc1nc2cc(Oc3cccc(NC(=O)Nc4cc(C(F)(F)F)ccc4F)c3)ccc2[nH]1	45.3	-0.02	1.37	0.22	-4.43	17	61.1	4.35	8.1	9.63	38.9	6.28	-2.46	1.83	2.46	9.23	5.13	0.35	-1.15	0.17
CCn1c(-c2nonc2N)nc2cnc(Oc3cccc(NC(=O)c4ccc(OCCN5CCOCC5)cc4)c3)cc21	9.39	2.25	0.86	4.56	13	6.91	10.4	2.37	6.08	5.99	7.86	3.1	5	8.56	11	3.92	7.72	-0.56	-0.69	-4.21
